Results published in the supplement of paper PMC6555819.

tested on: VDR:RXRa (NR concentration 270 nM, RXRa partner concentration 90 nM); assay: PBM binding z-score (relative to random genomic background probes); higher = stronger binding; sequences stand for … in GC…GCGATTGACAGCGTAGAATGAAGG
Description: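 Protein-binding microarray (Agilent 4x180K custom design, double-stranded 60-nt probes: 5' GC cap, 34-nt variable region, 24-nt constant primer region; full probe sequence given). Purified or IVT nuclear receptor:RXRα heterodimers (3:1 NR:RXRα, mostly 270:90 nM) or homodimers were incubated for 1 h in PBS with 2% milk and no ligand, then detected with Alexa488 antibodies. Fluorescence from o1-orientation probes (~5 replicates averaged) was converted to z-scores against 500 random hg19 background probes. Variable regions are seed direct-repeat (DR0–DR5) sites, all their single-nucleotide variants and half-site ablations.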

With TAGCCTAGGTCATTGGGCTAGTATAGTACGCATC as the sequence, how does the PBM binding z-score read?
Its PBM binding z-score is 2.03.

How did the PBM binding z-score turn out when AGTCAAAGTTCATCTAGGTAACGAAAGATATGCT was run?
Its PBM binding z-score is 4.81.

For ATACCAAGGTTATCGTGAGGTCGTTGATACTAAC, which PBM binding z-score is on record?
Its PBM binding z-score is 4.98.

ATATGTAGGTTAGGGTCATTCAAAAAGTAGGGAA was tested. Which PBM binding z-score did it give?
The PBM binding z-score was 4.58.

For CTTACTGGGCCAAAGGTCATTGATTCCAATGCTC, which PBM binding z-score is on record?
Its PBM binding z-score is 4.77.

How did the PBM binding z-score turn out when TCATATAGGTAAAAGGTCAAAGTCGGTGTGGTAA was run?
The PBM binding z-score was 5.3.

CTATGTAGGTTAAGGGGGTCATGCAGTTTGAAAG was tested. Which PBM binding z-score did it give?
The PBM binding z-score was 7.13.

With CGAACTAGGTCAAAGGAGAGTGAAAGGCGACGTA as the sequence, how does the PBM binding z-score read?
Its PBM binding z-score is 0.961.

CGTCAAAGCTCAACTAAGGTAACGTAAAGCACGC was tested. Which PBM binding z-score did it give?
The PBM binding z-score was 0.0405.

ATATGTAGGTTATGGTCATTCAGAAAGTAGGGAA was tested. Which PBM binding z-score did it give?
The PBM binding z-score was 0.871.

How did the PBM binding z-score turn out when ATCGAAAGGTCGTGAGGTGACTATACAGAAAGGC was run?
The PBM binding z-score was 3.64.

How did the PBM binding z-score turn out when TCTAGTTGGTGACGGAGGTCACACACGACGGGTA was run?
The PBM binding z-score was 3.98.

Which PBM binding z-score does the source give for CCTACTGGGCCAACAAGGTCATTGATGCCGATAA here?
Its PBM binding z-score is 5.56.

Which PBM binding z-score does the source give for ATCGAAAGGTCGTGAGGTGAGTTTACAGAAAGGC here?
The PBM binding z-score was 4.49.

How did the PBM binding z-score turn out when ACTAGGAGGACAAAGGTCAGAGCTACGCCAGTGA was run?
Its PBM binding z-score is 3.45.

How did the PBM binding z-score turn out when ATATGTAGGTTAGGGTCCTTCAGAAAGTAGGGAA was run?
Its PBM binding z-score is 0.818.

How did the PBM binding z-score turn out when GCTCGGAGGACAAGGTCAGGGCTTTGTCCGTAGA was run?
The PBM binding z-score was 1.64.

How did the PBM binding z-score turn out when TAGCCTAGGTCATGCGGGCCAGCATAGTGTCGGC was run?
The PBM binding z-score was 2.7.

Which PBM binding z-score does the source give for TCTGCTAGGTCAGTTGGGCAGCTAACGAGCTGCC here?
Its PBM binding z-score is -0.0977.

For CCTACTGGGCCATTCAGAGGACATTGATCATATG, which PBM binding z-score is on record?
Its PBM binding z-score is -0.347.

CTCGAAAGGTCAGTTGAGGTGAGTATACGGATAA was tested. Which PBM binding z-score did it give?
The PBM binding z-score was 4.7.

For AGTCAAAGTTCAGGACGAGGTACCGTAAAGCACG, which PBM binding z-score is on record?
Its PBM binding z-score is 2.08.

Which PBM binding z-score does the source give for CCGAGTAGGTTACGATGGGGCATTCAGTGCGAAT here?
Its PBM binding z-score is 0.842.

For CGAAATAGGTCACCAGGACAGTGAAGAGGTTGGA, which PBM binding z-score is on record?
Its PBM binding z-score is 2.91.

With CTATGTAGCTTAAGGGGGTCATTCAGTTTGAAAG as the sequence, how does the PBM binding z-score read?
The PBM binding z-score was 6.4.

With CTATTTAGGTTAAGGGGGTCATTCAGTTTGAAAG as the sequence, how does the PBM binding z-score read?
The PBM binding z-score was 7.31.

TCGAGTAGGTTACGCGGGCATTCAGGGATGAAGA was tested. Which PBM binding z-score did it give?
The PBM binding z-score was -0.157.

How did the PBM binding z-score turn out when CCGAGTAGGTTACGAGGCGGCATTCAGTGCGAAT was run?
Its PBM binding z-score is -0.141.

CGAACCAGGTCAAAGGACAGTGAAAGGCGACGTA was tested. Which PBM binding z-score did it give?
Its PBM binding z-score is 2.44.

AATACAGGGTCCTCGTAGGCCAGAGTACGCACAG was tested. Which PBM binding z-score did it give?
Its PBM binding z-score is -0.154.

For CTTTGTAGGTTAAGGGGGTCATTCAGTTTGAAAG, which PBM binding z-score is on record?
Its PBM binding z-score is 7.48.

Which PBM binding z-score does the source give for TTGAGTAGGTTACGGGGGCATTCAGGGATGAAGA here?
Its PBM binding z-score is 4.34.

With CTATGTAGGTTAAGGGGGTCAGTCAGTTTGAAAG as the sequence, how does the PBM binding z-score read?
Its PBM binding z-score is 6.49.

Which PBM binding z-score does the source give for CAAGCTAGGTCAAAGGTCAAAGTCGAGCCAACCA here?
The PBM binding z-score was 6.9.

With ACTAGCAGGCCAAAGGTCACTCAAGATTAGTCCG as the sequence, how does the PBM binding z-score read?
Its PBM binding z-score is 4.05.

With ACTAACAGGCCAAGGGTCACTCAAGATTAGTCCG as the sequence, how does the PBM binding z-score read?
The PBM binding z-score was 3.07.

With CGAACTAGGTCAAAAGACAGTGAAAGGCGACGTA as the sequence, how does the PBM binding z-score read?
The PBM binding z-score was 0.721.

For GCTGCTAGGTCAGGTTGGTCTGCTAACGGGTACG, which PBM binding z-score is on record?
The PBM binding z-score was 0.509.

How did the PBM binding z-score turn out when CCTACTGGGCGACGAAAGGTCATTGATTCAGTGA was run?
Its PBM binding z-score is 3.36.

For TCTCGGATGACACGAAAGGTCAGAGCTCGACATC, which PBM binding z-score is on record?
Its PBM binding z-score is 2.94.
